# Measured values taken from PubChem BioAssay (NCI).
# This is part of a sample that, as a whole, favours compounds with a hit. Of some 79,000 tested, about 15% had one in any assay. A number with no mark means an inactive call. Calls of active or inactive are those of the source. Cut-off read from the data, not from the text of the source: active = growth inhibition above about 70%; inactive = the rest.
# Legend:
# [1] = NCI Yeast Anticancer Drug Screen. Data for the rad50 strain (AID 155);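 note: 0% = growth of vehicle-only cultures of the same strain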; settings: S. cerevisiae rad50 strain growth inhibition, hits give high values
# How it was run: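 Growth of the mutant yeast was measured after compound exposure and referenced to vehicle-treated cultures.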
# [2] = NCI Yeast Anticancer Drug Screen. Data for the mec2-1 strain (AID 157); settings: S. cerevisiae mec2-1 strain, hits give high values
# How it was run: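 Yeast mec2-1 mutant treated with compound. Readout: growth inhibition vs vehicle controls.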
# [3] = NCI Yeast Anticancer Drug Screen. Data for the sgs1 mgt1 strain (AID 161);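 note: 0% = growth of cultures given vehicle only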; settings: S. cerevisiae sgs1 mgt1 strain, hits give high values
# How it was run: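 Mutant yeast exposed to compound; growth scored against vehicle-only wells.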
# [4] = NCI Yeast Anticancer Drug Screen. Data for the cln2 rad14 strain (AID 165);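 note: 0% = growth equal to vehicle treated cultures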; settings: S. cerevisiae cln2 rad14 strain, hits give high values
# How it was run: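 cln2 rad14 yeast strain; compound exposure; growth inhibition read vs vehicle controls.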
# [5] = NCI Yeast Anticancer Drug Screen. Data for the bub3 strain (AID 167); settings: S. cerevisiae bub3 mutant strain, hits give high values
# How it was run: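 Whole-cell yeast assay. The mutant strain was incubated with compounds, and growth inhibition was determined by comparison with vehicle-treated cells.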
# [6] = NCI Yeast Anticancer Drug Screen. Data for the mlh1 rad18 strain (AID 175); settings: S. cerevisiae mlh1 rad18 strain growth inhibition, hits give high values
# How it was run: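 Yeast w/ defined DNA-repair lesions; compound exposure; growth vs vehicle controls → % inhibition.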
# [7] = at 5.0 µM (retest, dose inferred, filed as 0.5)
# [8] = at 50.0 µM (retest, dose inferred, filed as 5.0)
SMILES,"growth inhibition [1, 7]","growth inhibition [1, 8]",growth inhibition ([1]; at 50.0 µM),"growth inhibition [2, 7]","growth inhibition [2, 8]",growth inhibition ([2]; at 50.0 µM),"growth inhibition [3, 7]","growth inhibition [3, 8]",growth inhibition ([3]; at 50.0 µM),"growth inhibition [4, 7]","growth inhibition [4, 8]",growth inhibition ([4]; at 50.0 µM),"growth inhibition [5, 7]","growth inhibition [5, 8]",growth inhibition ([5]; at 50.0 µM),"growth inhibition [6, 7]","growth inhibition [6, 8]",growth inhibition ([6]; at 50.0 µM)
COc1ccc(C(=O)Nc2ccccc2OC)cc1,5%,8%,3.45%,-13%,-29%,12.2%,4%,10%,15.1%,6%,17%,19.1%,6%,20%,10.7%,18%,23%,9.5%
Cc1ccc(COCO)c(O)c1,-1%,-8%,-6.7%,0%,2%,35.8%,2%,-4%,-10.8%,-7%,-3%,-18.1%,-3%,-4%,-0.15%,-1%,-4%,-16.4%
CCOC(=O)Nc1cc2c(c(N)n1)N=C(c1ccccc1)CN2,6%,34%,36.3%,-25%,35%,-3.7%,-13%,89% (active),37.2%,11%,33%,17.9%,22%,80% (active),47.1%,10%,52%,18.1%
CCC(CC)C(=O)O.[Ag],99% (active),99% (active),99.2% (active),99% (active),99% (active),99.6% (active),99% (active),99% (active),99.6% (active),99% (active),99% (active),99.2% (active),100% (active),99% (active),99.1% (active),99% (active),99% (active),99.2% (active)
CN(C)CCCc1ccc2oc3ccccc3c2c1,5%,65%,77.8% (active),4%,39%,40.7%,6%,54%,48.6%,15%,34%,27.1%,14%,77% (active),69%,7%,42%,48%
O=C1c2ccccc2C(=O)c2sc(Nc3ccccc3C(F)(F)F)nc21,99% (active),96% (active),90.3% (active),100% (active),97% (active),92.1% (active),99% (active),96% (active),92.7% (active),94% (active),97% (active),90.5% (active),99% (active),97% (active),92.2% (active),99% (active),96% (active),88.5% (active)
CCOC(=O)C1=C(Nc2ccc(Cl)c(Cl)c2)OC/C1=N\NS(=O)(=O)c1ccc(C)cc1,24%,24%,17.6%,15%,15%,51.9%,22%,22%,80.3% (active),5%,5%,51.6%,15%,15%,63%,27%,27%,64.2%
COc1ccc(C(c2ccccc2C(=O)O)c2ccc(OC)c3ccccc23)c2ccccc12,47%,94% (active),59.6%,70% (active),96% (active),88.8% (active),97% (active),96% (active),87.8% (active),96% (active),95% (active),89% (active),94% (active),95% (active),89.8% (active),97% (active),96% (active),88.7% (active)
[N-]=[N+]=CC(=O)c1ccc(C(=O)C=[N+]=[N-])cc1,8%,95% (active),99.2% (active),12%,99% (active),99.5% (active),10%,95% (active),99.4% (active),8%,98% (active),98.7% (active),5%,98% (active),99.5% (active),11%,95% (active),99.2% (active)
Cc1nc(Nc2ccc(Cl)cc2)sc1C(=O)NNC(=S)NN,25%,75% (active),91.5% (active),-9%,64%,88% (active),-3%,77% (active),91.8% (active),8%,65%,91.6% (active),-5%,93% (active),88.3% (active),-30%,82% (active),88.5% (active)
